In the library only some 21% were active in any assay of this set; here they are far more common.
NS1 function inh: influenza NS1 inhibition; 270,000 tested, 0.4% active; Potency, µM (doses to about 46.1 µM), for the others: at the top dose activity, positive = more growth; calls by dose curve; note: potency is the fitted concentration of half-maximal effect; actives are rising curves; nearly all actives have a fitted effect of over 50% in size
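Recovery from NS1-induced slow growth read by OD600 in budding yeast switched to galactose assay medium (pH 6.0, -URA) at 1:100 dilution. Compound 23 nl per well; the matching strain lacking NS1 serves as control.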
Pf growth 48h: inhibits P. falciparum growth in the first generation, 48 h. AID 504832. Potency, µM (titrated, usually from 28.7 µM), inactives show at the top dose activity change, negative = inhibition, usual class: inhibitors. 310,000 tested, 5.9% active. P. falciparum luciferase growth in erythrocytes, 48 h; note: potency is the fitted concentration of half-maximal effect; % is set by controls: 0 for no effect and ±100 for the full control effect
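Parasite viability was followed by luminescence of a genomically integrated firefly luciferase. Cultures held 0.1% parasitemia at 2% hematocrit (final), incubated under 5% CO2 at 37 C.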
Giardia FBPA inh: Giardia lamblia aldolase inhibition. purified Giardia FBPA. Potency, µM (doses to about 59.6 µM), inactives show at the highest dose activity, negative = inhibition, most hits filed as inhibitors. 290,000 tested, 0.71% active. AID 2451; note: potency is the fitted concentration of half-maximal effect; % is set by controls: 0 for no effect and ±100 for the full control effect; nearly all actives have a fitted effect of over 55% in size
Target sequence (A8B2U2 whole entry, looked up): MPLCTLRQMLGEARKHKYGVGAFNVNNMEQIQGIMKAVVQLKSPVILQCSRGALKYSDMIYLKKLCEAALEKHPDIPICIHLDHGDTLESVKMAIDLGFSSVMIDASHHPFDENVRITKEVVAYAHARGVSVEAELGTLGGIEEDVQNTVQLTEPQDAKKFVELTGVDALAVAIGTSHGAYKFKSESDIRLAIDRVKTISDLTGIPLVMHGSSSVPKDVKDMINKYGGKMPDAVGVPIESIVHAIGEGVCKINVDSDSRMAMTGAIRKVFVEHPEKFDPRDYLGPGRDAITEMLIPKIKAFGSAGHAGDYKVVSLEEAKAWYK
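40 nM FBPA preincubated 10 min at RT with compound (up to 57.5 uM final), then substrate plus GAPDH/TPI/NAD/arsenate coupling and diaphorase/resazurin added. Fluorescence read after 20 min at RT, 525/598 nm.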
Pf growth 96h: P. falciparum growth inhibition at 96 hours; 320,000 tested, 6.9% active; P. falciparum luciferase reporter growth, 96 h; Potency, µM (top dose mostly 28.7 µM), inactives show at the highest dose activity change, negative = inhibition, actives largely listed as inhibitors; note: potency is the fitted concentration of half-maximal effect; % is set by controls: 0 for no effect and ±100 for the full control effect
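Infected RBCs, 2% Hct / 0.05% parasitemia final; luciferase-reporter P. falciparum; cpd 96 h, 37 C, 5% CO2; luciferase detection reagent; luminescence.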
Shiga inhibitor: Shiga toxin inhibition | AID 2315 | 290,000 tested, 9.2% active | Vero cells, Shiga toxin protein synthesis inhibition reporter | inhibition, % at 38.7 µM; in the data active = inhibition mostly above about 28%, no sharp cut-off; inactive = mostly below about 43%; note: 0% is about no effect
CHX counter: counter-screen hit for Shiga toxin inhibitors, cycloheximide | cell reporter, cycloheximide protein synthesis inhibition counterscreen | max response, % | 300,000 tested, 12% active | AID 2314; in the data active = max response mostly above about 13%, no sharp cut-off; inactive = mostly below about 14%; note: read at 38.3 µM for the half of the compounds with a filed dose; 0% is about no effect
Starred values were filed as active, the others as inactive; u = inconclusive; x = no result shown; + = active, no number; [ ] = remark or other dose. Unless noted, calls come from the whole dose curve; as a rule, active = well fitted curve in the direction sought with a large enough effect; inconclusive = small, poorly fitted or top-dose-only effect, or another doubt; inactive = no such curve, though single readings can be large; an effect the other way counts as inactive or inconclusive.

SMILES	NS1 function inh	Pf growth 48h	Giardia FBPA inh	Pf growth 96h	Shiga inhibitor	CHX counter
O=S(=O)(c1ccccc1)N1CCN(C/C=C/c2ccccc2)CC1	2%	10%	-2%	33%	1	-1
CC(=O)c1ccc(N2CCN(C(=O)c3ccc(C(=O)c4ccccc4)cc3)CC2)cc1	x	-2%	x	5.2µM*	x	x
Cc1cc(C(=O)NC(Cc2ccccc2)C(=O)O)c(C)o1 (stereo not given)	15%	u	-1%	45%	-4	-4
CSc1ncccc1C(=O)OCC(=O)N(C)c1c(N)n(Cc2ccccc2)c(=O)[nH]c1=O	x	-4%	x	9%	x	x
C=CCn1c(C)cc(C(=O)COC(=O)/C=C/c2cccc(OC)c2)c1C	x	-5%	-1%	3%	4	27*
CNC(=O)Nc1ccccc1F	3%	x	4%	37%	-21	-5
C/C(=N\OC(=O)c1ccc(Cl)cc1)c1sc(-c2ccccc2)nc1C	-1%	204%	-11%	204%	22	19
CCOC(=O)C1(Nc2nccs2)Sc2ccccc2NC1=O (stereo not given)	3%	x	-1%	u	-6	1
O=C(C#Cc1ccccc1)Nc1ccccc1F	-39%	-13%	7%	9.3µM*	59	34*
Fc1ccc(NC(=S)NC2CC3CCCC(C2)N3Cc2cccs2)cc1 (stereo not given)	4%	u	1%	2%	-30	-4
CNc1oc(/C=C/c2cccc(OC)c2)nc1C#N	-3%	69%	-7%	165%	99*	35*
O=C(NCc1ccco1)Nc1ccc(OC(F)(F)F)cc1	-38%	u	-7%	u	20	18*
COc1ccc2occ(NC(C)=O)c2c1	-13%	4%	-4%	63%	-10	2
Cc1nc2ccccc2nc(C)c1=NOCc1ccc(C#N)cc1	1%	16%	-2%	u	66*	29*
O=c1oc2cc(OCc3nn[nH]n3)ccc2c2c1CCCC2	u	6%	-14%	u	12	-1
CCn1c2ccccc2c2cc(/C=N/n3cnnc3)ccc21	-107%	x	-3%	-16%	-17	-2
C[C@@H]1C[C@@H]2OC(=O)[C@]3(C)[C@H]2[C@@H](OC3(C)O)[C@]2(C)C(=O)C=C[C@H]12 (stereo not given in full)	2%	13µM*	14%	u	26*	31*
O=C1CC[C@H](OCc2ccccc2)CCN1[C@H](CSc1ccccc1)Cc1ccccc1	-36%	u	10%	u	34*	27*
COc1ccc(/C=C/C(=O)NCCCN2CCCC2)cc1	2%	7%	-14%	5%	20	-4
Cc1cccc(Nc2ncnc3onc(-c4cccc(Cl)c4)c23)c1C	-52%	u	7%	9.3µM*	12	8.2*
CC(C)c1ncc(S(=O)(=O)c2ccc(C(F)(F)F)cn2)c(N)n1	6%	-2%	8%	8%	-11	1
CCCCc1c(O)nc(SCC(=O)NCC2CCCO2)[nH]c1=O (stereo not given)	4%	-3%	3%	-6%	-3	-6
CC(C)(Oc1ccc(Cl)cc1)C(=O)Nc1ccc2oc(=O)ccc2c1	-13%	u	-2%	u	-9	-2
O=C(CN1C(=O)C2C3CCC(C3)C2C1=O)NCc1ccco1 (stereo not given)	2%	31%	3%	22%	43*	11
CCCCCCCC(=O)N1CCN(c2cc3c(cc2F)c(=O)c(C(=O)O)cn3CC)CC1	-1%	u	10%	u	-5	-2
SMILES	NS1 function inh	Pf growth 48h	Giardia FBPA inh	Pf growth 96h	Shiga inhibitor	CHX counter
O=C(O)c1cccc(OCc2ccccc2Cl)c1	-121%	100%	21%	u	122*	111*
CCc1ccc(NC(=O)COC(=O)c2ccc(Cl)c(S(=O)(=O)N3CCCCCC3)c2)cc1	24%	11%	2%	25%	-4	-3
CC(=O)OC[C@@H]1O[C@@H](O/N=C2/C[C@@H](O)[C@@H](O)[C@@H]3[C@@H]4C(=O)N(C5CCCCC5)C(=O)[C@H]4CC[C@@H]23)[C@H](OC(C)=O)[C@H](OC(C)=O)[C@@H]1OC(C)=O	x	x	1%[12.9 µM]	x	x	x
COc1ccc(C(=O)Cc2ccc3c(c2)OCO3)c(O)c1	u	265%	0%	220%	+	101*
COc1ccc(CC(=O)Oc2cc(C)ccc2C)cc1	-1%	0%	2%	24%	-5	9
CC(C)Cn1cnc2c(c(-c3ccccc3)c(-c3ccccc3)n2Cc2ccco2)c1=N	3%	x	7%	2.1µM*	-6	-4
O=c1cc(NCCc2ccccc2)c2ccccc2o1	-53%	u	1%	9%	42*	24*
COC(=O)c1coc(-c2ccc(C)cc2)c1C(=O)OC	-45%	33%	11%	120%	66*	39*
NS(=O)(=O)c1ccc(CCNC(=O)c2ccc3c(c2)OCCO3)cc1	x	-17%	-6%	-48%	-16	-6
COc1ccc(/C=N/Nc2ccccn2)cc1OC	0%	117%	-1%	-2%	94*	54*
CC1CCC(NC(=O)CC(C)(C)Cc2nc3ccccc3c(=O)[nH]2)CC1 (stereo not given)	u	9%	-1%	u	51	16*
Cc1ccc(C)c(Cn2nnc3c(=O)[nH]c(C(=O)NCc4ccco4)nc32)c1	-11%	-10%	3%	u	-21	-3
CCn1cc(C(=O)NN)c(=O)c2cc(F)c(N3CCOCC3)cc21	14%	u	15%	12µM*	3	-8
CCC(C)(C)c1nnc(NC(=O)c2cccc([N+](=O)[O-])c2)s1	-2%	87%	u	38%	76*	14*
COc1ccccc1Oc1cc(-n2nc(C)cc2C)ncn1	-11%	7%	3%	14%	0	-2
COc1cccc(NS(=O)(=O)c2ccc3[nH]cc(C(=O)NCCc4ccc(C)cc4)c(=O)c3c2)c1	x	u	x	12µM*	x	x
CCSc1ccc([C@@H]2[C@@H]3C(=O)N(CC)C(=O)[C@@H]3[C@]3(C(=O)OC)CCCCN23)cc1OC	x	13µM*	x	u	x	x
CCN(c1ccccc1)S(=O)(=O)c1ccc(N2CCN(c3ccccc3O)CC2)nc1	x	6.6µM*	x	9.3µM*	x	x
Cc1cc(C)cc(-c2cc3c(c(-c4c(O)c(-c5cc(C)cc(C)c5)cc5c4CCCC5)c2O)CCCC3)c1	x	x	-5%	x	x	x
On1ccccc1=S	x	0.83µM*	x	0.59µM*	x	x
COc1cccc(-c2cc(N)nn2C(=O)Nc2ccc(Cl)cc2)c1	-72%	u	0%	12µM*	18	11

Compound activity from PubChem.
